D2 ag-1 = D2 dopamine receptor (human) agonism; P14416; HEK293 T-REx D2 cells, calcium flux agonist mode; activation, % at 2 µM; 340,000 compounds, 0.53% hits;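 active = activation over 3 SD above normal in the single-dose calcium agonist read, cut at about 30% in these data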; also: 0% is about no effect
Target sequence (P14416 whole entry, looked up): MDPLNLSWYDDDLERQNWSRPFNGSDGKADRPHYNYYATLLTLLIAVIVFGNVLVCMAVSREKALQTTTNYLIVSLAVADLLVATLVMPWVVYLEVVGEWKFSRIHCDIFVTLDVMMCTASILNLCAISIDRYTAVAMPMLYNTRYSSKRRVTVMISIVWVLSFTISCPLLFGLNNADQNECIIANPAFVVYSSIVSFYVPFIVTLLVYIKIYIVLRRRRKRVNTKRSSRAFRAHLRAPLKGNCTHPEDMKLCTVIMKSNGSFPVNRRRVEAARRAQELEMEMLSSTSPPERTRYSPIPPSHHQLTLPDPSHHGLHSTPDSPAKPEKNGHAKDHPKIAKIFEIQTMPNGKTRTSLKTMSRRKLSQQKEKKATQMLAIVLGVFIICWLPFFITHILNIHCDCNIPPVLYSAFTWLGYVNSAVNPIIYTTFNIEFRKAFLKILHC
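Agonism is scored from calcium flux in a force-coupled, inducible HEK293 cell line expressing D2, read kinetically for 180 s after compound addition against dopamine controls.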
D2 ag-2 = human D2 receptor agonism in beta-arrestin assay; P14416; DiscoveRx PathHunter D2 beta-arrestin, luminescence, 90 min; 100% = 57 uM dopamine signal; activation, % (no concentration beside the values); 360,000 compounds, 0.084% hits; AID 624465; in the data active = activation above about 40%; inconclusive = between about 15% and that limit
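DiscoveRx PathHunter D2 beta-arrestin cells (2,100/well) attached overnight, then compound-stimulated 90 min at 37 C in HBSS/10 mM HEPES/0.1% Tween-20 buffer; beta-galactosidase complementation read by luminescence after 1 h at ambient temperature. Dopamine 57 uM final (EC100) as control.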
D2 PAM-1 = positively modulates the human D2 dopamine receptor allosterically; HEK293 T-REx D2, calcium flux, EC20 dopamine potentiation; potentiation, % at 10 µM; 340,000 compounds, 0.34% hits;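 active = potentiation over 3 SD above the plate norm, cut at about 30% in these data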; also: 0% is about no effect
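Cells plated with tetracycline inducer and held overnight at 30 C; calcium dye loaded 30–90 min at room temperature; baseline taken, compound added and read 180 s; EC20 dopamine then added and read 180 s.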
D2 PAM-2 = human D2 receptor positive allosteric modulation; P14416; DiscoveRx D2 beta-arrestin cells, luminescence, 90 min; 100% = 57 uM dopamine signal; potentiation, % (no concentration beside the values); 360,000 compounds, 0.23% hits; AID 624464; in the data active = potentiation above about 50%; inconclusive = mostly about 30% to 49%
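PathHunter beta-arrestin assay in DiscoveRx D2 cells. Compounds were added with an EC20 of dopamine (50 nM final) for 90 min at 37 deg C. Luminescence was read 1 h after detection reagent, with 57 uM dopamine as the EC100 control.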
D2 antag = antagonists of human D2 dopamine receptor; HEK293 TREx D2 cells, calcium flux, dopamine EC80; inhibition, % at 10 µM; 340,000 compounds, 2% hits; AID 485344; in the data active = inhibition above about 30%; inactive = below that, where a call was filed; also: 0% is about no effect
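Read-out: kinetic calcium fluorescence (1 cycle/s) in inducible HEK293 T-REx D2 cells after an EC80 dopamine addition that followed 180 s compound preincubation. Loss of the dopamine response indicates antagonism.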
D3 arrestin ag = activates human D3 dopamine receptor beta-arrestin recruitment; DiscoveRx D3 beta-arrestin cells, luminescence, 90 min; Potency, µM (series often up to 76.9 µM), without a hit: at the top dose activation, hits mostly activators; shares compounds with D2 ag-1; AID 720506; 2,300 compounds, 4% hits;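 also: potency is read from the fitted curve at half-maximal effect; 100% = dopamine control response; nearly all actives have a fitted effect of over 70% in size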
D2 ag-3 = activates human D2 dopamine receptor in D3 counterscreen; Potency, µM (series often up to 76.9 µM), inactives show at the top dose activation, usual class: activators; 2,300 compounds, 5.9% hits; AID 720507; DiscoveRx PathHunter D2 beta-arrestin, luminescence, 90 min; response scale: percent relative to full dopamine signal; shares compounds with D2 ag-1; also: potency is read from the fitted curve at half-maximal effect; % of control where 0% means no effect; nearly all actives have a fitted effect of over 70% in size
The depositor's hits bear a star; u = inconclusive; x = no result given. Sampled rows, rich in hits. Any-hit rate of the full collection: about 2.4%. Unless noted, calls follow the shape of the dose curve; as a rule, active = well fitted activation curve with a large enough effect; inconclusive = small, poorly fitted or top-dose-only effect; inactive = flat fitted curve, though single readings scatter.

SMILES	D2 ag-1	D2 ag-2	D2 PAM-1	D2 PAM-2	D2 antag	D3 arrestin ag	D2 ag-3
OC(COc1c(F)cc(Br)cc1F)CN1CCN(c2ccc(F)cc2)CC1 (stereo not given)	59*	1	-30	-14	71*	u	u
Nc1cccc(N2C(=O)c3cccc4c(N)ccc(c34)C2=O)c1	49*	-3	2	-21	-18	x	x
CSc1nn(Cc2ccc(F)cc2)c(N)c1S(=O)(=O)c1ccc(Cl)cc1	1	x	4	x	x	x	x
Cc1nc(-c2nc(-c3c(C(=O)NNC(=O)Nc4cccc(Cl)c4)noc3C)cs2)cs1	40*	4	-18	1	49*	-5%	9%
CCCCN(CC)CCCNC(=O)CC1Oc2ccccc2NC1=O (stereo not given)	81*	53*	-18	u	87*	u	50µM*
Cc1ccc(S(=O)(=O)NCC(c2ccc3c(c2)OCO3)N2CCN(c3ccccc3)CC2)cc1 (stereo not given)	64*	u	-27	9	67*	20%	u
COc1ccccc1NC(=O)C1=C(C)Nc2nc(SCc3ccccc3Cl)nn2C1c1cccnc1 (stereo not given)	0	x	2	x	x	x	x
CC(=O)N1CCc2cc(Br)cc(S(=O)(=O)N3CCC(C(=O)Nc4cccc(C)c4C)CC3)c21	-1	x	-2	x	x	x	x
Cc1noc(C)c1S(=O)(=O)Nc1ccc(C(C)C)cc1	-1	3	2	-10	-4	x	x
CCCCN1/C(=C/c2ccc3ccccc3[n+]2CC)Sc2ccccc21	14	2	-4	-5	16	x	x
CCC(=O)Nc1ccc2c(c1)nc(CCN1CCN(c3ccccc3)CC1)n2C	62*	4	-22	-9	21	-5%	7%
C=C1CCN([C@@H](Cc2ccccc2)C(=O)NCc2ccc(Cl)cc2)S(=O)(=O)c2ccccc21	x	-1	x	-11	x	x	x
COc1ccc(-c2cc(C)no2)cc1S(=O)(=O)NCCCN1CCN(c2ccccc2)CC1	78*	7	-31	-6	80*	24%	u
Cc1cccc(N/C=C/C(=O)c2cccs2)c1C	-1	-4	-3	-24	4	x	x
Cc1c(NC2=C(Cl)C(=O)N(c3ccccc3Cl)C2=O)c(=O)n(-c2ccccc2)n1C	44*	0	-19	-6	-4	-5%	-4%
Cc1noc(C)c1S(=O)(=O)N1CCC(C(=O)NCCC2=CCCCC2)CC1	0	-3	-1	-12	-24	x	x
CCCN(CCC)CCOc1cc(C)ccc1C(C)C	x	u	x	-10	x	20%	u
COc1cccc(CN2CCN(C3CCN(c4ccccc4C)CC3)CC2CCO)c1 (stereo not given)	60*	-8	-26	-8	27	-12%	3%
Cc1ccc(C)c(Nc2ncnc3onc(C)c23)c1	0	x	-2	x	x	x	x
CCOC(=O)C(NC(=O)c1ccc(OC)cc1)(Nc1cc(C)on1)C(F)(F)F (stereo not given)	-1	0	-4	-6	9	x	x
O=S(=O)(NCCc1nnc2ccc(SCc3cccc(Cl)c3)nn12)c1ccccc1	-2	x	1	x	x	x	x
O=C(CN1CCN(c2ccccc2F)CC1)c1ccc2cc[nH]c2c1	28	-4	-25	-14	29	9%	12%
O=C(COC(=O)c1ccc(F)cc1F)NCCNC(=O)COC(=O)c1ccc(F)cc1F	0	-2	0	-9	0	x	x
O=C(c1ccco1)N1CCN(CC2CC3C=CC2C3)CC1 (stereo not given)	24	42*	x	u	84*	u	u
COc1ccc(C2=CC(=O)C[C@H](c3ccc(OC)c(OC)c3)C2)cn1	1	1	-3	-5	-11	2%	4%
SMILES	D2 ag-1	D2 ag-2	D2 PAM-1	D2 PAM-2	D2 antag	D3 arrestin ag	D2 ag-3
Cc1cc(F)ccc1NC(=O)CCS(=O)(=O)c1cc2c3c(c1)CCN3C(=O)CC2	0	x	-5	x	x	x	x
NC(=O)c1nsc(C(=O)N(c2ccccc2)C(C(=O)NCc2ccc(F)cc2)c2ccc(O)cc2)c1N (stereo not given)	6	4	5	23	57*	2%	-1%
Cc1cc(C)c(NC(=O)C(C)n2nnc3sc4c(c3c2=O)CCCC4)c(C)c1 (stereo not given)	x	x	3	x	x	x	x
c1ccc(CCn2nnnc2CN2CCCc3ccccc32)cc1	0	1	-5	1	9	x	x
CCOC(=O)[C@H]1[C@H]2COc3ccc(Br)cc3[C@@H]2N2C(=O)CN(Cc3ccco3)C(=O)[C@@]12C	1	2	12	2	-7	-4%	-3%
CC(C)CC(=O)NC1(C(F)(F)F)C(=O)Nc2c1c(=O)[nH]c(=O)n2-c1ccccc1 (stereo not given)	0	x	9	x	x	x	x
O=C(CCN1C(=O)c2ccccc2S1(=O)=O)N1CCN(c2ccccc2)CC1	0	4	-6	-28	11	x	x
CCCN(CCC)c1nn2c(=O)c(C(=O)NCc3cc(Br)ccc3OC)cnc2s1	x	x	-6	x	x	x	x
O=C(CCc1ccc(O)c(O)c1)NNC(=S)NCCc1ccccc1	46*	10	-25	8	29	u	13%
O=C(O)CCSc1ccc([N+](=O)[O-])cc1[N+](=O)[O-]	x	14	-4	2	x	u	6%
c1ccc(CN2CCN(c3nc(-c4ccccc4)nc(-n4ccnc4)n3)CC2)cc1	0	-4	8	-33	4	x	x
COc1ccc(N=C2O/C(=C/c3sc(=S)n(CC4CCCO4)c3O)N=C2C#N)cc1 (stereo not given)	2	6	-11	-31	-7	x	x
N#CC(C#N)=C1C=C2C=C(N3CCCCC3)CCC2CC1 (stereo not given)	132*	u	-18	22	87*	x	x
Oc1c(C(c2ccc(Cl)cc2)N2CCOCC2)sc2nc(-c3ccco3)nn12 (stereo not given)	1	x	18	x	x	x	x
C[C@@H]1CN([C@@H](C)CO)C(=O)CCCn2nncc2CO[C@H]1CN(C)C(=O)OCc1ccccc1	x	-5	x	-2	x	x	x
O=S(=O)(NC1=NCCCCC1)c1ccc(Cl)cc1	3	-2	2	-4	-5	x	x
C=CCN(CC=C)CCOc1ccccc1	53*	-2	-24	-23	-12	3%	8%
CCOCCCNC(=O)CN1C(=O)CCn2nc(-c3cccn3C)cc21	1	x	9	x	x	x	x
